C diff growth = C. difficile growth inhibition; Clostridium difficile clinical isolate growth, OD600, 24 h; hits give low values; growth activity, negative = inhibition, % at 16 µg/mL (by protocol); 86,000 tested, 0.25% active; AID 1259249;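 active = mean growth activity at or below -80% and every replicate also at or below -80%; inconclusive = mean at or below -80% but some replicate above -80%; inactive = mean growth activity above -80%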;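 also: 0% = DMSO wells and -100% = levofloxacin 16 µg/mL wells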
T cruzi growth-1 = T. cruzi proliferation inhibition. inhibition, % at 8.34 µM. T. cruzi beta-gal in NIH3T3, GalScreen luminescence, 90 h. 77,000 tested, 5.9% active;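 active = mean inhibition above about 93%, with at least 55% of replicates each passing it, limit read from the data, passing the limit was not always enough; inconclusive = only one of those two conditions holds; inactive = neither condition holds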
Pf Dd2 growth = blocks growth of Plasmodium falciparum Dd2 parasites; P. falciparum Dd2 growth, SYBR Green, 72 h; hits give low values; activity change, % at 10 µM; 94,000 tested, 2.3% active; in the data active = activity change below about -80%; inconclusive = no clear call, values can overlap the other calls
T cruzi growth-2 = inhibitors of T. cruzi proliferation. shares compounds with T cruzi growth-1. T. cruzi beta-gal in NIH3T3, GalScreen luminescence, 90 h. inhibition, % at 8.35 µM. 5,600 tested, 72% active. AID 651739;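 active = mean replicate inhibition above about 95% and at least 55% of replicates individually reaching it, limit read from the data; inconclusive = only one of the two criteria is met; inactive = neither criterion is met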
T cruzi growth-3 = Trypanosoma cruzi proliferation inhibition; T. cruzi beta-gal in NIH3T3, GalScreen luminescence, 90 h; shares compounds with T cruzi growth-1; 5,600 tested, 21% active; inhibition, % at 2.09 µM;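 active = mean inhibition above about 95%, with at least 55% of replicates also reaching it, limit read from the data; inconclusive = meets just one of the two conditions; inactive = meets neither condition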;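 also: plate controls were neutral control median for no effect and positive control median for full effect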
3T3 cytotox = cytotoxicity in mouse NIH/3T3 fibroblasts | NIH/3T3 viability, CellTiter-Glo ATP luminescence, 90 h | shares compounds with T cruzi growth-1 | cytotoxicity (signal decrease), % at 8.35 µM | 5,600 tested, 14% active | AID 651742;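 active = mean signal decrease across replicates above about 35% based on untreated-well scatter, with enough replicates individually passing, limit read from the data; inconclusive = no rule stated though some were filed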;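 also: 0% = median of neutral control wells and 100% = median of positive control wells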
NIH3T3 tox 2 = NIH/3T3 (mouse) viability loss | 5,600 tested, 56% active | inhibition, % at 24.9 µM | shares compounds with T cruzi growth-1 | NIH/3T3 viability, CellTiter-Glo ATP luminescence, 90 h;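 active = mean loss of cell viability signal at or above a set limit, and enough replicates individually reaching it; inconclusive = meets only the mean limit or only the replicate share; inactive = meets neither condition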;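 also: 0% = median of neutral control wells and 100% = median of positive control wells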
* marks the source's active call; other numbers are inactive results; ? = inconclusive; nt = not tested or not shown. Compounds with a hit are over-represented: about 6.8% of the library has one in this group of screens.

SMILES	C diff growth	T cruzi growth-1	Pf Dd2 growth	T cruzi growth-2	T cruzi growth-3	3T3 cytotox	NIH3T3 tox 2
Cc1ccc(S(=O)(=O)Nc2ccc3c(c2)C(=O)N([C@H](C)CO)C[C@@H](C)[C@@H](CN(C)S(=O)(=O)c2ccccc2)OCCCC[C@@H](C)O3)cc1	-11	nt	-64	nt	nt	nt	nt
C[C@@H]1CN([C@@H](C)CO)C(=O)c2cccc(NS(=O)(=O)c3ccccc3)c2O[C@H]1CN(C)Cc1ccc(C(=O)O)cc1	-3	4	13	nt	nt	nt	nt
CN(C)CC(=O)Nc1ccc2c(c1)[C@H]1C[C@@H](CC(=O)NCc3ccc(Cl)cc3)O[C@H](CO)[C@H]1O2	0	-78	-3	nt	nt	nt	nt
Cc1noc(C)c1S(=O)(=O)N(C)C[C@H]1OCCCC[C@H](C)Oc2ccc(NC(=O)C3CCCCC3)cc2C(=O)N([C@H](C)CO)C[C@H]1C	3	32	-59	nt	nt	nt	nt
CCCC#Cc1ccc([C@H]2[C@H](CO)N3C(=O)CN(C(=O)c4cccnc4)C[C@@H]23)cc1	-1	nt	11	nt	nt	nt	nt
COc1ccc2c3c(n(C)c2c1)[C@@H](CO)N(C(=O)C1CCCC1)CC31CCN(C(=O)CN(C)C)CC1	0	nt	-35	nt	nt	nt	nt
CO[C@@H]1CN(C)C(=O)c2cc(NC(=O)C3CC3)ccc2OC[C@@H](C)N(CC2CCCC2)C[C@@H]1C	1	2	-6	nt	nt	nt	nt
C[C@H]1CN([C@@H](C)CO)S(=O)(=O)c2ccc(C#CCN(C)C)cc2O[C@@H]1CN(C)C(=O)c1ccccc1F	-1	99*	-29	105*	91	8	16
C[C@@H]1CN([C@H](C)CO)C(=O)c2cc(NC(=O)CCC(F)(F)F)ccc2O[C@@H]1CN(C)Cc1ccc(C(=O)Nc2ccccc2N)cc1	nt	70	-65	nt	nt	nt	nt
Cc1noc(C)c1NC(=O)Nc1ccc2c(c1)C(=O)N([C@@H](C)CO)C[C@@H](C)[C@@H](CN(C)C(=O)Nc1cccc3ccccc13)OCCCC[C@@H](C)O2	4	34	-64	nt	nt	nt	nt
C[C@H](CO)N1C[C@H](C)[C@H](CN(C)C(=O)Nc2cccc3ccccc23)OCCCC[C@H](C)Oc2ccc(NS(=O)(=O)c3ccc(Cl)cc3)cc2C1=O	5	96*	-14	101*	63	-4	1
O=C(c1ccccn1)N1CC[C@@H]2[C@H](CO)Nc3ccc(C#Cc4cccnc4)cc3[C@@H]21	-16	?	-54	30	24	12	?
CC(C)C#Cc1ccc2c(c1)O[C@H](CN(C)C(=O)C1CCCCC1)[C@@H](C)CN([C@@H](C)CO)S2(=O)=O	30	?	-34	95*	82	7	106*
C[C@H](CO)N1C[C@H](C)[C@@H](CN(C)C(=O)c2ccc3c(c2)OCO3)Oc2cc(/C=C/c3ccccc3)ccc2S1(=O)=O	-5	119*	-71	104*	52	8	45*
COc1ccc(NC(=O)N(C)C[C@H]2Oc3cc(-c4ccc(C)cc4)ccc3S(=O)(=O)N([C@@H](C)CO)C[C@H]2C)cc1	0	106*	-75	108*	70	-19	13
C[C@@H]1CCCCO[C@H](CN(C)S(=O)(=O)c2ccc(Cl)cc2)[C@H](C)CN([C@@H](C)CO)C(=O)c2cc(NC(=O)c3ccccc3)ccc2O1	6	101	-74	nt	nt	nt	nt
O=S(=O)(Cc1ccccc1)N1CCCCN2[C@@H](CO)[C@@H](c3ccc(C#Cc4ccccc4)cc3)[C@@H]2C1	39	-12	-54	nt	nt	nt	nt
CCC(=O)Nc1ccc2c(c1)OC[C@H](C)N(C(=O)CC1CC1)C[C@H](C)[C@H](OC)CN(C)C2=O	-2	21	-49	nt	nt	nt	nt
C[C@H](CO)N1C[C@H](C)[C@H](CN(C)Cc2ccc(C(=O)O)cc2)Oc2c(NC(=O)c3nc4ccccc4s3)cccc2C1=O	2	29	-18	nt	nt	nt	nt
CC(C)NC(=O)N[C@@H]1CC[C@H](CCNC(=O)C2CCOCC2)O[C@@H]1CO	nt	5	24	nt	nt	nt	nt
COc1ccc(CNC(=O)c2cc3c(c(-c4cccc(-c5ccc(C#N)cc5)c4)n2)[C@H](CCO)N([S@@](=O)C(C)(C)C)C3)cc1	nt	?	-69	103*	93	19	30*
C[C@@H]1CN([C@H](C)CO)C(=O)c2cc(C3=CCCCC3)cnc2O[C@H]1CN(C)Cc1ccccn1	0	nt	-2	nt	nt	nt	nt
CC(C)(C)[S@](=O)N1Cc2cc(C(=O)NCc3ccc4c(c3)OCO4)nc(-c3cccc(-c4cccnc4)c3)c2[C@@H]1CCO	nt	95	-56	nt	nt	nt	nt
COc1ccc(CN(C)C[C@H]2OCCCC[C@H](C)Oc3ccc(NC(=O)c4ccncc4)cc3C(=O)N([C@@H](C)CO)C[C@H]2C)cc1	-4	-28	-53	nt	nt	nt	nt
C[C@@H]1CN([C@@H](C)CO)S(=O)(=O)c2ccc(-c3ccncc3)cc2O[C@@H]1CN(C)Cc1cncnc1	1	89	35	nt	nt	nt	nt
SMILES	C diff growth	T cruzi growth-1	Pf Dd2 growth	T cruzi growth-2	T cruzi growth-3	3T3 cytotox	NIH3T3 tox 2
CO[C@@H](CN(C)C(=O)C1CC1)[C@@H](C)CN(C(=O)Nc1ccc(C(F)(F)F)cc1)[C@@H](C)CO	nt	78	3	nt	nt	nt	nt
Cc1ccc(S(=O)(=O)N(C)C[C@@H]2OCCCC[C@H](C)Oc3ccc(NC(=O)Nc4ccccc4)cc3C(=O)N([C@@H](C)CO)C[C@@H]2C)cc1	5	108*	-90*	102*	71	-2	6
CO[C@H]1CN(C)C(=O)c2cc(NC(=O)c3ccc(-c4ccccc4)cc3)ccc2OC[C@@H](C)NC[C@H]1C	nt	nt	-78	nt	nt	nt	nt
C[C@H]1CN([C@@H](C)CO)C(=O)c2cc(NC(=O)CCN3CCOCC3)ccc2O[C@@H]1CN(C)Cc1ccncc1	-5	47	0	nt	nt	nt	nt
C[C@@H]1CN([C@H](C)CO)C(=O)c2cc(C#CC3(O)CCCC3)cnc2O[C@@H]1CN(C)C(=O)Cc1ccccc1	1	-56	44	nt	nt	nt	nt
C[C@H](CO)N1C[C@H](C)[C@H](CN(C)S(=O)(=O)c2ccc(F)cc2)Oc2ncc(C#Cc3ccc(C(F)(F)F)cc3)cc2C1=O	6	112*	-49	105*	103*	26	35*
COc1ccc(S(=O)(=O)N(C)C[C@@H]2OCCCC[C@@H](C)Oc3ccc(NS(=O)(=O)c4ccc(Cl)cc4)cc3C(=O)N([C@@H](C)CO)C[C@@H]2C)cc1	-3	nt	-76	nt	nt	nt	nt
C[C@H](CO)N1C[C@H](C)[C@H](CN(C)Cc2ccc(Oc3ccccc3)cc2)Oc2ccc(N(C)C)cc2C1=O	5	98*	-11	?	8	-6	101*
OC[C@H]1CC[C@@H]2O[C@H](CCc3ccc(-c4ccc(F)cc4)cc3)[C@@H](n3cc(C4CC4)nn3)C[C@@H]2O1	4	nt	-47	nt	nt	nt	nt
CC=Cc1ccc2n(c1=O)C[C@@H]1[C@@H](CO)[C@H](C(=O)N3CCc4ccccc4C3)N(C(=O)C3CC3)[C@H]21 (mixture of isomers)	12	107*	nt	69	7	2	12
COCCNC(=O)C[C@@H]1CC[C@H]2[C@@H](COc3ccc(NC(=O)c4cnccn4)cc3C(=O)N2C)O1	-8	23	-9	nt	nt	nt	nt
CC(C)CC#Cc1ccc2c(c1)O[C@H](CN(C)C(=O)NC1CCCC1)[C@H](C)CN([C@H](C)CO)S2(=O)=O	5	120*	-11	103*	93	18	104*
